Measured values from the supplement of paper PMC11732987, “Enantioselective OTUD7B fragment discovery through chemoproteomics screening and high-throughput optimisation” (Communications Chemistry, 2025).

Experiments:
Experiment in all cases: log2 ratio of Biotin-Ahx-Ub-VS probe labelling (fragment/DMSO); higher = less target engagement (more negative = stronger competition), active = hit call of the paper (q ≤ 0.05, log2 ratio ≤ -1)
Conditions in all cases: compound concentration: 200 uM; treatment time: 3 h
ALG13 = biological target: T1, ALG13 (UniProt Q9NP73)
T1 sequence (whole entry): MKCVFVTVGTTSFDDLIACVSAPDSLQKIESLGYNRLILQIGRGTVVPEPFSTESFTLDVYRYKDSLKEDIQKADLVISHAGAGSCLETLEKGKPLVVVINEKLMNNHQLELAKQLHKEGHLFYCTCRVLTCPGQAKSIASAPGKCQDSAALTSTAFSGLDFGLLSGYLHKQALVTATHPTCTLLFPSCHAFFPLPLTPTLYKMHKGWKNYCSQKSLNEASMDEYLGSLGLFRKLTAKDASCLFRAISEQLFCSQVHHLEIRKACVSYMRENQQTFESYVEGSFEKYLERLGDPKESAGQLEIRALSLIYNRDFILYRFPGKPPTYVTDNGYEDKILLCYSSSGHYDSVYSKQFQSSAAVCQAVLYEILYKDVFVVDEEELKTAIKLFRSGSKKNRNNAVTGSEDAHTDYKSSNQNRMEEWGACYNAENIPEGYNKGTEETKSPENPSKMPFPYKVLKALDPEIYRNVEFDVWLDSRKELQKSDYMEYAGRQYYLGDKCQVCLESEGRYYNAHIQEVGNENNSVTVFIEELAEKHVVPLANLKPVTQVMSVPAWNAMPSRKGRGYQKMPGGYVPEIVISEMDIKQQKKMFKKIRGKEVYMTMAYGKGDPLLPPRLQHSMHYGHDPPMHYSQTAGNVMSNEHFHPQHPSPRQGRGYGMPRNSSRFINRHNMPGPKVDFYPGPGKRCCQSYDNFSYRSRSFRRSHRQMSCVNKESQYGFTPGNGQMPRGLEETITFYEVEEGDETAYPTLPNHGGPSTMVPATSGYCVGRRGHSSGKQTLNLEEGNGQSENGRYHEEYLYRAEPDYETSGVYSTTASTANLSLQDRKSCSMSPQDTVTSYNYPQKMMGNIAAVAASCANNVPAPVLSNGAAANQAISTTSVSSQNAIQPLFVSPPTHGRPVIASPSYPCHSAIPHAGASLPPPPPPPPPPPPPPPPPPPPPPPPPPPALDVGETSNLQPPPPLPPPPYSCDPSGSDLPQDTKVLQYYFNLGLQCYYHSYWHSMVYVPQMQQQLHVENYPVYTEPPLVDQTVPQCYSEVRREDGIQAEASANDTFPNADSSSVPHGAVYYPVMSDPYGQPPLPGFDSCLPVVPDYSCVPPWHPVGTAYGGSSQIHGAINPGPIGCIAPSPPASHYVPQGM
How it was run: (§1)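 HEK293T lysate (495 µg per sample, in Tris/CHAPS/IGEPAL buffer with protease inhibitors) was treated in triplicate with fragment at 200 µM or with DMSO for 3 h. It was then treated with Biotin-Ahx-Ub-VS (0.5 µM final) for 1 h. Labelled DUBs were NeutrAvidin-enriched, digested with LysC and trypsin, and run by diaPASEF LC-MS/MS. Spectronaut label-free quantities were global-median-normalised. Values are average log2 ratios fragment/DMSO by unpaired t-test, using proteins with ≥2 unique peptides.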

ATXN3 = ATXN3 (UniProt P54252)
How it was run: as §1

BAP1 = biological target: T2, BAP1 (UniProt Q92560)
T2 sequence (whole entry): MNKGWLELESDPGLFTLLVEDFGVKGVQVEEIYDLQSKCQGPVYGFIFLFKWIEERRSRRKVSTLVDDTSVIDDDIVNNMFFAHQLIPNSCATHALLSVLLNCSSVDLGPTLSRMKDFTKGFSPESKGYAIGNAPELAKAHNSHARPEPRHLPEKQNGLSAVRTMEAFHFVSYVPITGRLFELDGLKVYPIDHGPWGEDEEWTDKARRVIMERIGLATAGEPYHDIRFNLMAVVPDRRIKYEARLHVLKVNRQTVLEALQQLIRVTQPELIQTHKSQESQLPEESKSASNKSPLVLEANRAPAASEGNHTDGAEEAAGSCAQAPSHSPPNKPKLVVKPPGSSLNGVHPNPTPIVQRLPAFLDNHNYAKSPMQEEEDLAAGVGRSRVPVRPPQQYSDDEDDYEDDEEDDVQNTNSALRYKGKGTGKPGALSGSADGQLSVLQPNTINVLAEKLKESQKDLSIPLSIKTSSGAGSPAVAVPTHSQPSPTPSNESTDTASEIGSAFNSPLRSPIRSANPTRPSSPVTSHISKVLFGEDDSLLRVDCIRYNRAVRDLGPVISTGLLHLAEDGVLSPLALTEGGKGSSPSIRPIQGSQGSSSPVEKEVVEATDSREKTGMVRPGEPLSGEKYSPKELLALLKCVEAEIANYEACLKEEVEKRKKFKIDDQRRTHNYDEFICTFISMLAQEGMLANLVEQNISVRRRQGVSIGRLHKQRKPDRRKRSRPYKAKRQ
How it was run: as §1

EIF3F = EIF3F (UniProt O00303)
How it was run: as §1

EIF3H = EIF3H (UniProt O15372)
How it was run: as §1

FAM105A = biological target: T3, FAM105A (UniProt Q9NUU6)
T3 sequence (whole entry): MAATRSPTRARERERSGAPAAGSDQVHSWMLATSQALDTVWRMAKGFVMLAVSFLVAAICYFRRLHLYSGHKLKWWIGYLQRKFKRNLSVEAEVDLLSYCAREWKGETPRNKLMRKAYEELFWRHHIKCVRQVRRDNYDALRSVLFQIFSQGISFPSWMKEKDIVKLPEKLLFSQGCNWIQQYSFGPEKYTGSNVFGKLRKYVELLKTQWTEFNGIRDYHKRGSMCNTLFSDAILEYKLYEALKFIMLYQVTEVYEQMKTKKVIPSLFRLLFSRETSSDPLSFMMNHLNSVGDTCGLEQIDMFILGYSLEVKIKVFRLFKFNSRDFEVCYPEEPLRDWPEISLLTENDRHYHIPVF
How it was run: as §1

OTUB1 = OTUB1 (UniProt Q96FW1)
How it was run: as §1

OTUD4 = biological target: T4, OTUD4 (UniProt Q01804)
T4 sequence (whole entry): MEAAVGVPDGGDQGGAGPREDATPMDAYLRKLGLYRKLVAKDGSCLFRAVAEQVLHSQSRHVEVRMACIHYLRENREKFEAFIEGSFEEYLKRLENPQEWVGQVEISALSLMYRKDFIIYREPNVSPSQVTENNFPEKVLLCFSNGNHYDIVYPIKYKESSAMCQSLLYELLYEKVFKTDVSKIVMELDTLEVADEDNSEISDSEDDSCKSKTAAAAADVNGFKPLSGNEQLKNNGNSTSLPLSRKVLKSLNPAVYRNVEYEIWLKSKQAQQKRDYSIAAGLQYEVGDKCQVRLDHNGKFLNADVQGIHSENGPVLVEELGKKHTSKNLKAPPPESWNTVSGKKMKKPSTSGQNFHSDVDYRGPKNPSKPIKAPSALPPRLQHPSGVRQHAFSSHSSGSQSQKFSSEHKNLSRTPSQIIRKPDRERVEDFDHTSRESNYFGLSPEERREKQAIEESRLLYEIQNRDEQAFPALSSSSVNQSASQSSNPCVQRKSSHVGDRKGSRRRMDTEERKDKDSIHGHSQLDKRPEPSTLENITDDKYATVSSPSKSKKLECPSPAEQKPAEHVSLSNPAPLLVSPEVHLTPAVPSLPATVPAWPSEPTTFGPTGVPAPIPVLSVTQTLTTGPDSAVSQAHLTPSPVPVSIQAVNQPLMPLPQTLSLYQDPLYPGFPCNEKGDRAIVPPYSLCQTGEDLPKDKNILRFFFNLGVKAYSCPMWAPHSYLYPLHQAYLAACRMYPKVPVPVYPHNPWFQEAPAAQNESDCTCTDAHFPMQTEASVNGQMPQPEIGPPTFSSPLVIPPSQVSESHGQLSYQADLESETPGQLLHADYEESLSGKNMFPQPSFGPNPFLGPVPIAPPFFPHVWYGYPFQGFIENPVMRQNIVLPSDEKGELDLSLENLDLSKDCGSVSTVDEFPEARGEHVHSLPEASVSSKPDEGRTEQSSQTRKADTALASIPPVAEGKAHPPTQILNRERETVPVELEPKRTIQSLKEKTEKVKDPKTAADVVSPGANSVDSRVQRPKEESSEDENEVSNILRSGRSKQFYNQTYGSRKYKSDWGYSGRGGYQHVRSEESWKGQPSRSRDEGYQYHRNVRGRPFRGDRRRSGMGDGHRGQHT
How it was run: as §1

OTUD5 = biological target: T5, OTUD5 (UniProt Q96G74)
T5 sequence (whole entry): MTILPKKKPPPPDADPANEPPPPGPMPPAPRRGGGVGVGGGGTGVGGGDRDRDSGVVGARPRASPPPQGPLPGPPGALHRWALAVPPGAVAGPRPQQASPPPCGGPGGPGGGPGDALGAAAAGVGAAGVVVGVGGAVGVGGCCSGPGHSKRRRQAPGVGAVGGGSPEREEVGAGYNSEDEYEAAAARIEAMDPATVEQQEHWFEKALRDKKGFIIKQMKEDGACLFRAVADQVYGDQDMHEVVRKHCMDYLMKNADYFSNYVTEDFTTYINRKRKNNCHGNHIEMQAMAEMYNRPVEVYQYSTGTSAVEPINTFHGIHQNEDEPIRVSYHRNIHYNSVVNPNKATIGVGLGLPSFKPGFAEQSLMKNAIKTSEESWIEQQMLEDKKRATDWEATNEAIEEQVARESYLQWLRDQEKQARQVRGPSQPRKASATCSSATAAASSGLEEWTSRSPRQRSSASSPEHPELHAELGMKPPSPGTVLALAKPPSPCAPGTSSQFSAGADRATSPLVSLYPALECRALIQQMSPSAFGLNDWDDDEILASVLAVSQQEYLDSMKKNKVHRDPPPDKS
How it was run: as §1

Measured: log2 ratio of Biotin-Ahx-Ub-VS probe labelling

Chain of EIF3F (O00303 whole entry): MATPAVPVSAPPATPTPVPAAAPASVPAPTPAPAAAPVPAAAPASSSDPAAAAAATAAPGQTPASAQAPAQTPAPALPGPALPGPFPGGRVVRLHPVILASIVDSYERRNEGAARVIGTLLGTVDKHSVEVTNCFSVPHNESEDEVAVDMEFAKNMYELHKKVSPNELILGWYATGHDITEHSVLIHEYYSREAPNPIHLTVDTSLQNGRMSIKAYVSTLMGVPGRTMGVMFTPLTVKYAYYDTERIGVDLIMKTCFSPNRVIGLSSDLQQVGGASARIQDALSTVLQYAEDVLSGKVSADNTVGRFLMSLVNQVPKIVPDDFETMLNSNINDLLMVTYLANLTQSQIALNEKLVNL
Chain of EIF3H (O15372 whole entry): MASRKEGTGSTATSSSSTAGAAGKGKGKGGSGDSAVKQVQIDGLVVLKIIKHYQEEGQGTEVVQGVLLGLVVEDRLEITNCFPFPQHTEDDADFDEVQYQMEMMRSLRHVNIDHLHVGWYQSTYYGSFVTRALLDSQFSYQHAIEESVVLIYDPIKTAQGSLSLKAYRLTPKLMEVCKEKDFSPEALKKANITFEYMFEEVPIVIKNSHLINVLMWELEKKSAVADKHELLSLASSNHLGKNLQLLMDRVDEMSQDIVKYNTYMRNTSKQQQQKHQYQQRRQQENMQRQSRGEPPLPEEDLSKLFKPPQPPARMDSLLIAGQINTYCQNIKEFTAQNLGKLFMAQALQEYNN
Chain of OTUB1 (Q96FW1 whole entry): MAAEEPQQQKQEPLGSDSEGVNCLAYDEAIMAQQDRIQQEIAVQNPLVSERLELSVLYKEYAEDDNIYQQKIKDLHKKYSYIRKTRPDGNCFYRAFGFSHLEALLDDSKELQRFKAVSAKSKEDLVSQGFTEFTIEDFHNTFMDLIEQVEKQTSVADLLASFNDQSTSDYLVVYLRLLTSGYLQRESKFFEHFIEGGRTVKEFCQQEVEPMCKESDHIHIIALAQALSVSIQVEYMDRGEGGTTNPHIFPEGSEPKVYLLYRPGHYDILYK
Chain of ATXN3 (P54252 whole entry): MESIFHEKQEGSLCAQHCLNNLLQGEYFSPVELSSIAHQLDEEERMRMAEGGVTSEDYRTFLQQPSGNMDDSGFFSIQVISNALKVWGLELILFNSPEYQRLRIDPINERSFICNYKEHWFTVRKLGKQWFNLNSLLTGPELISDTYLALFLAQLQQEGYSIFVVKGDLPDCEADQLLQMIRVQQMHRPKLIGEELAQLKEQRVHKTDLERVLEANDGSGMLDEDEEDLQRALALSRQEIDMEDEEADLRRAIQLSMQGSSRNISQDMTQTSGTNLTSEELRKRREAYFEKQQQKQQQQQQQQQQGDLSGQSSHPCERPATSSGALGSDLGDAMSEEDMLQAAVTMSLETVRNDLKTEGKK

COc1ccc(Cl)cc1NC(=O)CCl
inactive: ALG13 0.166 | ATXN3 -0.592 | EIF3F -0.594 | EIF3H 0.0551 | FAM105A -0.287 | OTUB1 -0.497 | OTUD4 -0.484 | OTUD5 -0.638
active: BAP1 -1.61
